Assay [1] can be described thus: Tanguay_ZF_120hpf_SOMI_legacy: (Legacy) Oregon State University Tanguay Lab 120 Hour Post-fertilization zebrafish Assay for Somite Malformation (AID 2283647). The method in brief: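 Read-out: presence or absence of somite malformation in 120 hpf larvae, gain-of-signal relative to DMSO baseline. Embryos lacked chorion (pronase, 4 hpf) and were exposed statically from 6 hpf at 28C; dead larvae not scored.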

A short description of assay [2]: Tanguay_ZF_120hpf_PFIN_legacy: (Legacy) Oregon State University Tanguay Lab 120 Hour Post-fertilization zebrafish Assay for Pectoral Fin Malformation (AID 2283648).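 Note: each larva judged yes or no for fin defect by brightfield with dead larvae skipped.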 In short, it runs like this:
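Pectoral fin malformation was recorded as a binary endpoint at 120 hpf in wild-type Tropical 5D larvae, which had been dechorionated and exposed statically from 6 hpf at 28C in 0.64% DMSO. Dead embryos were excluded.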

Assay [3] can be described thus: Tanguay_ZF_120hpf_CFIN_legacy: (Legacy) Oregon State University Tanguay Lab 120 Hour Post-fertilization zebrafish Assay for Caudal Fin Malformation (AID 2283649). In short, it runs like this: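 Binary presence or absence of caudal fin malformation at 120 hpf, read by brightfield microscopy, with DMSO as baseline. Larvae came from 5D wild-type embryos exposed statically from 6 hpf at 28C after pronase dechorionation.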

A short description of assay [4]: Tanguay_ZF_120hpf_PIG_legacy: (Legacy) Oregon State University Tanguay Lab 120 Hour Post-fertilization zebrafish Assay for Pigmentation Malformation (AID 2283650). In short, it runs like this:
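Pigment malformation recorded as a binary call at 120 hpf in zebrafish (Tropical 5D) exposed singly from 6 hpf after pronase dechorionation. Static, sealed, 28C exposure, 0.64% DMSO; mortality excludes scoring; positive-direction fit against DMSO.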

A short description of assay [5]: Tanguay_ZF_120hpf_CIRC_legacy: (Legacy) Oregon State University Tanguay Lab 120 Hour Post-fertilization zebrafish Assay for Circulatory Malformation (AID 2283651). In short, it runs like this: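 Binary circulatory malformation call at 120 hpf by brightfield imaging of zebrafish larvae; chorion removed at 4 hpf, static exposure from 6 hpf in sealed dark plates at 28C, final DMSO 0.64%; non-mortality endpoints skipped if embryo died.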

Assay [6] can be described thus: Tanguay_ZF_120hpf_SWIM_legacy: (Legacy) Oregon State University Tanguay Lab 120 Hour Post-fertilization zebrafish Assay for Swim Bladder Malformation (AID 2283654).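 Note: swim bladder malformation in each larva scored yes or no under brightfield.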 The method in brief:
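Scoring is binary for swim bladder defects at 120 hpf, by brightfield inspection of zebrafish larvae. Embryos were exposed singly from 6 hpf after pronase dechorionation, at 28C with 0.64% DMSO; mortality excluded scoring.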

Assay [7] in a line: Tanguay_ZF_120hpf_TRUN_legacy: (Legacy) Oregon State University Tanguay Lab 120 Hour Post-fertilization zebrafish Assay for Truncated Body (AID 2283655). In short, it runs like this:
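Truncated body is recorded as a binary endpoint at 120 hpf by brightfield imaging of wild-type 5D larvae. Exposure runs statically from 6 hpf at 28C with 0.64% DMSO; embryos dying earlier are not scored.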

Assay [8] in a line: Tanguay_ZF_120hpf_NC_legacy: (Legacy) Oregon State University Tanguay Lab 120 Hour Post-fertilization zebrafish Assay for Notochord and Tail Malformation (AID 2283656). In short, it runs like this:
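Binary scoring of notochord distortion by brightfield microscopy; embryos dying were not scored. Wild-type Tropical 5D embryos, chorion removed, exposed singly and statically from 6 to 120 hpf, 28C, sealed, 0.64% DMSO.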

Read-out in assay [9]: ABC Transporter (ABCB1), ABCB1 (gene 5243)
As to the kind of experiment: CLD_ABCB1_6hr: CellzDirect (CLD) Gene Expression Assay for ABC Transporter (ABCB1) at 6 hours (AID 2283659).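 Note: hits raise ABCB1 transcript above the DMSO vehicle baseline.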 In short, it runs like this:
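ABCB1 transcript measured by quantitative nuclease protection assay, chemiluminescent read-out, 6 h after dosing human hepatocyte cultures (0.2% DMSO vehicle, daily redosing). Activity fitted as increase over DMSO baseline; cytotoxicity flagged by phase-contrast morphology.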

Read-out in assay [10]: xenobiotic metabolism (CYP1A1), CYP1A1 (gene 1543)
As to the kind of experiment: CLD_CYP1A1_6hr: CellzDirect (CLD) Gene Expression Assay for xenobiotic metabolism (CYP1A1) at 6 hours (AID 2283661).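 For AC50: potency for transcript induction above DMSO vehicle baseline.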 The method in brief:
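Read-out 6 h post-dose: qNPA chemiluminescent quantitation of transcript induction against 0.2% DMSO. Cells were cultured primary human hepatocytes from two separate donor preparations; phase-contrast morphology annotated apparent cytotoxicity.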

Assay [11] can be described thus: Tanguay_ZF_120hpf_TR_legacy: (Legacy) Oregon State University Tanguay Lab 120 Hour Post-fertilization zebrafish Assay for Touch Response (AID 2283667). In short, it runs like this: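 Binary touch-response endpoint in larvae at 120 hpf after static waterborne exposure from embryo stage (28°C, 0.64% DMSO vehicle, 5 uM trimethyltin chloride as positive control); embryos dead at 24 or 120 hpf excluded; fitted as gain versus DMSO.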

Assay [12] concerns Thyroperoxidase (TPO), gene 54314. Put plainly: CCTE_Simmons_AUR_rTPO: CCTE's Amplex UltraRed Assay for Thyroperoxidase (TPO) Inhibition, Simmons Lab (AID 2283662).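 Note: potency for loss of signal meaning inhibition of peroxidase activity.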 In short, it runs like this:
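Endpoint is decreased Amplex UltraRed fluorescence after a 30-min, 37C reaction of rat thyroid microsomes with 300 uM H2O2. Eight test concentrations (5 nM–87.5 uM final) in 0.5% DMSO, three biological replicates each.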

Assay [13] is described as follows: CCTE_Simmons_CellTiterGLO_HEK293T: Viability Assessment in CCTE's Assays for Thyroperoxidase (TPO) Inhibition, Simmons Lab (AID 2283665).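 For AC50: cells exposed to compound for 24 h before readout; actives reduce ATP signal below DMSO vehicle meaning cytotoxicity.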 The method in brief: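 Luciferase-coupled ATP content after 24 h exposure gives viability; 8-point series from 5 nM to 87.5 uM final in 0.5% DMSO. Human HEK293T cells, 1% FBS medium, three biological replicates, dichlone positive control.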

Read-out in assay [14]: Broad substrate specificity ATP-binding cassette transporter ABCG2 (Homo sapiens) (UniProt Q9UNQ0)
Put plainly: CLD_ABCG2_6hr: CellzDirect (CLD) Gene Expression Assay for ABC Transporter (ABCG2) at 6 hours (AID 2283660). The method in brief:
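ABCG2 mRNA induction measured by qNPA chemiluminescence in human primary hepatocyte cultures, 6 h post-dose. Chemicals tested at several concentrations against a 0.2% DMSO vehicle; positive-direction fit relative to DMSO.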

Read-out in assay [15]: xenobiotic metabolism (CYP1A2), CYP1A2 (gene 1544)
Put plainly: CLD_CYP1A2_6hr: CellzDirect (CLD) Gene Expression Assay for xenobiotic metabolism (CYP1A2) at 6 hours (AID 2283663).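 For AC50: potency is for induction meaning a rise in mRNA above DMSO.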 The method in brief:
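mRNA levels quantified by quantitative nuclease protection assay with chemiluminescence, 6 h after dosing human primary hepatocyte cultures (two donors) across several concentrations, vehicle 0.2% DMSO. Induction fitted upward versus DMSO; phase-contrast cytotoxicity annotated.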

Read-out in assay [16]: kallikrein-3 (KLK3), KLK3 (gene 354)
As to the kind of experiment: LTEA_HepaRG_KLK3: Life Technologies and Expression Analysis (LTEA) Assay for kallikrein-3 (KLK3) using HepaRG (AID 2283652; active = hit-call score of the fitted dose curve at least 0.9, where 1 is the maximum; inactive = score below 0.9). The note with it: mRNA level, 48 h; actives raise or lower the signal. In short, it runs like this: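 KLK3 transcript levels were measured by TaqMan qRT-PCR with normalisation to three housekeeping genes. HepaRG cultures received chemicals for 48 h at up to 100 uM (half-log, 8 points, 0.5% DMSO vehicle), fitted in both directions against DMSO.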

Read-out in assay [17]: solute carrier (SLC22A6), SLC22A6 (gene 9356)
As to the kind of experiment: LTEA_HepaRG_SLC22A6: Life Technologies and Expression Analysis (LTEA) Assay for solute carrier (SLC22A6) using HepaRG (AID 2283653; active = hit-call score of the fitted dose curve at least 0.9, where 1 is the maximum; inactive = score below 0.9). The note with it: mRNA level, 48 h; actives raise or lower the signal. In short, it runs like this: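 Read-out is SLC22A6 transcript level by qRT-PCR, normalised to three housekeeping genes and fitted for gain or loss relative to 0.5% DMSO vehicle. Human HepaRG cells received chemicals at up to 100 uM for 48 h.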

Read-out in assay [18]: solute carrier (SLC10A1), SLC10A1 (gene 6554)
As to the kind of experiment: LTEA_HepaRG_SLC10A1: Life Technologies and Expression Analysis (LTEA) Assay for solute carrier (SLC10A1) using HepaRG (AID 2283657; active = hit-call score of the fitted dose curve at least 0.9, where 1 is the maximum; inactive = score below 0.9). The note with it: mRNA level, 48 h; actives raise or lower the signal. The method in brief: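 SLC10A1 transcript measured by TaqMan qRT-PCR, housekeeping-normalised, after 48 h chemical treatment of human HepaRG cells. Eight concentrations (half-log, max 100 uM, 0.5% DMSO vehicle) in duplicate; fitted bidirectionally against DMSO baseline.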

Read-out in assay [19]: matrix metalloproteinase-1 (MMP1), MMP1 (gene 4312)
As to the kind of experiment: LTEA_HepaRG_MMP1: Life Technologies and Expression Analysis (LTEA) Assay for matrix metalloproteinase-1 (MMP1) using HepaRG (AID 2283658; active = hit-call score of the fitted dose curve at least 0.9, where 1 is the maximum; inactive = score below 0.9). The settings on record: mRNA level, 48 h; actives raise or lower the signal. The method in brief:
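HepaRG, ~100,000 cells/well, 48 h pre-culture; serum-free induction medium; test chemical 8 conc (max 100 uM, half-log), duplicate, 48 h; 0.5% DMSO; qRT-PCR MMP1, housekeeping-normalized; gain/loss fit vs DMSO.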

Inconclusive results are not listed. Active and inactive are the calls of the source. Rule for the calls, unless noted: active = hit-call score of the fitted dose curve at least 0.9, where 1 is the maximum; inconclusive = response in the unintended direction; inactive = score below 0.9.

Broad substrate specificity ATP-binding cassette transporter ABCG2 (Homo sapiens), sequence (Q9UNQ0 whole entry, looked up): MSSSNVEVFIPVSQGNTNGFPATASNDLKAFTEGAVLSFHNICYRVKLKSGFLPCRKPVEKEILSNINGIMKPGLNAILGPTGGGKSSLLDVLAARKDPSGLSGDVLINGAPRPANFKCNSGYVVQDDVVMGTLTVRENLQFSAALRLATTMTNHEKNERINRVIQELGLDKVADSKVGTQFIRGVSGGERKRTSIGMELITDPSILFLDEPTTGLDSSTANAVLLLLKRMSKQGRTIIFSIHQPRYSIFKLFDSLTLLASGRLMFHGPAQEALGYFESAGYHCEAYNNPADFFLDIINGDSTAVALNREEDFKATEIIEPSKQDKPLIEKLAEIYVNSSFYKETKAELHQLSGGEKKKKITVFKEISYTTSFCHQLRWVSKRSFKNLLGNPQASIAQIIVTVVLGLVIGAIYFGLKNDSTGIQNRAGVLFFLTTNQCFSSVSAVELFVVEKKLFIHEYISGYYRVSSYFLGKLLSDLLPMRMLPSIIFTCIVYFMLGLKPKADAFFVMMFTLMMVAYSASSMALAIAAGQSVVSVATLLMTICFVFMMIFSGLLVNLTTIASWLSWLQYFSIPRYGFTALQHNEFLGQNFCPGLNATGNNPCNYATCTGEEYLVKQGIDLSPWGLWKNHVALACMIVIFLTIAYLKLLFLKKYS

On to `Cn1c(-c2ccccc2)cc(-c2ccccc2)[n+]1C`, for which the outcome in assay [1], in assay [2], in assay [3], in assay [4], in assay [5] and in [6] was inactive. In addition, the compound was classed as inactive in assay [7], in [8], in assay [9], in assay [10] and in assay [11].

On to `COP(=S)(OC)Oc1ccc([N+](=O)[O-])c(C)c1`, for which the result in assay [1], in assay [2], in assay [3], in [4], in [5] and in assay [6] was inactive. Moreover, the outcome in assay [7], in [8], in [9], in [13] and in assay [11] was inactive. The AC50 in [10] is 1.22 µM (active); in assay [12], 5.57 µM (active).

Take `CC(C)(C)C(=O)C(Oc1ccc(Cl)cc1)n1cncn1` (stereo unspecified): the compound was called inactive in [1], in assay [2], in assay [3], in assay [4], in [5] and in assay [6]. For the same compound, the compound was called inactive in assay [7], in assay [8], in [9], in assay [14] and in assay [11]. For the same compound, the results for the AC50 in assay [10] and in assay [15] were 3.97 µM (active) and 12.4 µM (active), respectively.

On to `CC(C)NC(=O)N1CC(=O)N(c2cc(Cl)cc(Cl)c2)C1=O`, for which the result in assay [1], in assay [2], in [3], in [4], in assay [5] and in assay [6] was inactive. Also, the call in assay [8], in [9], in assay [14] and in [11] was inactive. For the same compound, in assay [10], the AC50 is 8.11 µM (active).

As to `COCc1cnc(C2=NC(C)(C(C)C)C(=O)N2)c(C(=O)O)c1` (stereo unspecified), the call in [1], in [2], in assay [3], in assay [4], in assay [5] and in assay [6] was inactive. Besides, the call in [7], in assay [9], in assay [14] and in [11] was inactive.

In the case of `Cc1c(COC(=O)[C@@H]2[C@H](/C=C(\Cl)C(F)(F)F)C2(C)C)cccc1-c1ccccc1`, the outcome in assay [1], in [2], in assay [3], in assay [4], in assay [5] and in [6] was inactive. The compound was called inactive in [7], in assay [8], in [9], in assay [14], in assay [10] and in assay [11].

For `CC(C)Oc1cccc(NC(=O)c2ccccc2C(F)(F)F)c1`, the result in assay [1], in assay [2], in assay [3], in assay [4], in assay [5] and in [16] was inactive. Further, the outcome in assay [17], in assay [6], in [7], in [19], in assay [9] and in assay [11] was inactive. In addition, the AC50 in [18] was 74 µM (active); in assay [10] it was 3 µM (active).

On to `CCN(CC)C(=O)C(C)Oc1cccc2ccccc12` (stereo unspecified), for which the compound was called inactive in assay [1], in assay [2], in assay [3], in assay [4], in assay [5] and in [6]. The compound was classed as inactive in assay [7], in assay [8] and in [11]. The AC50 in [10] was 3.97 µM (active); in [12], 26.3 µM (active); in assay [13], 87.8 µM (active).

Take `CS(=O)(=O)c1cc(C(F)(F)F)ccc1C(=O)c1cnoc1C1CC1`: the compound was classed as inactive in assay [1], in assay [2], in assay [3], in [4], in assay [5] and in assay [6]. For the same compound, the result in assay [7], in assay [10], in assay [15] and in [11] was inactive.

These data come from PubChem BioAssay (EPA / NIEHS).
